1 sequence from PMC7862700, “An all-to-all approach to the identification of sequence-specific readers for epigenetic DNA modifications on cytosine” can be followed below.

Common to all, as to assay: DAPPL (digital affinity profiling via proximity ligation, sequencing); 10 mM Tris-HCl pH 7.5, 50 mM NaCl, 1 mM DTT, 4% glycerol, room temperature, 30 min; GST-TFs on glutathione beads, 16-mer random dsDNA library, 0.1% formaldehyde crosslink after washing; high values mean tight binding
Common to all, as to conditions: protein: recombinant; tags: N-terminal GST; dsDNA, one strand shown

The target of one experiment is T1, FLI1 (Homo sapiens, UniProt Q01543 1-452).
T1 sequence: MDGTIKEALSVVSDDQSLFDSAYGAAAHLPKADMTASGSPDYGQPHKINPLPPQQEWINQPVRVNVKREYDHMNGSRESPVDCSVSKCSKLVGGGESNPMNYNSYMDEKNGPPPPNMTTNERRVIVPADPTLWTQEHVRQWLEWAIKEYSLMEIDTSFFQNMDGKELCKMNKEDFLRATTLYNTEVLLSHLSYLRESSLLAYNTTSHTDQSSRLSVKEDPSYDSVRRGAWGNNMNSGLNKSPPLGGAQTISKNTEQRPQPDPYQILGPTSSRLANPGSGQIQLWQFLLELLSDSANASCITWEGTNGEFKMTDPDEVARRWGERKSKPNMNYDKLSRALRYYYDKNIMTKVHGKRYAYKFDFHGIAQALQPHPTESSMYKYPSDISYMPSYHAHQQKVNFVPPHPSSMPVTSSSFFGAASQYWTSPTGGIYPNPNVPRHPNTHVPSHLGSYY
In a few lines: (§1)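 GST fusions of human transcription factors were expressed in yeast and captured with glutathione beads. Once given DNA barcodes and pooled alongside a tag-only sample, they were incubated for 30 min at room temperature with 200 nmole of a random double-stranded 16-mer DNA library in Tris/NaCl/DTT/glycerol buffer, then washed, crosslinked (0.1% formaldehyde), proximity-ligated, PCR-amplified and sequenced on an Illumina NextSeq500. The binding signal of each hexamer is its read frequency for a factor divided by its frequency for the tag-only sample.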

The next experiment has as its target T2, ELK1 (Homo sapiens, UniProt P19419 1-428).
T2 sequence: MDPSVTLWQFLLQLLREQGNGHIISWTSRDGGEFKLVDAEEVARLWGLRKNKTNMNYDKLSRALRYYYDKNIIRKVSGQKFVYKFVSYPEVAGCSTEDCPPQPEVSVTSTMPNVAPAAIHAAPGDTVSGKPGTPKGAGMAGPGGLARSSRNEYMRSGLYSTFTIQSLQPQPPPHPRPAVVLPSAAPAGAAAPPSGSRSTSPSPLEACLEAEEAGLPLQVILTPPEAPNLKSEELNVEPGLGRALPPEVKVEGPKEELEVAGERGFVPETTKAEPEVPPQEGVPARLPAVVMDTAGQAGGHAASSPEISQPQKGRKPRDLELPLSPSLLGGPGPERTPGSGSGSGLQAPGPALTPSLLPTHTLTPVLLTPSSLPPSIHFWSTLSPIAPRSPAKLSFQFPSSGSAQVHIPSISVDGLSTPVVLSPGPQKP
In a few lines:
as §1

The next experiment has as its target T3, GABPA (Homo sapiens, UniProt Q06546 1-454).
T3 sequence: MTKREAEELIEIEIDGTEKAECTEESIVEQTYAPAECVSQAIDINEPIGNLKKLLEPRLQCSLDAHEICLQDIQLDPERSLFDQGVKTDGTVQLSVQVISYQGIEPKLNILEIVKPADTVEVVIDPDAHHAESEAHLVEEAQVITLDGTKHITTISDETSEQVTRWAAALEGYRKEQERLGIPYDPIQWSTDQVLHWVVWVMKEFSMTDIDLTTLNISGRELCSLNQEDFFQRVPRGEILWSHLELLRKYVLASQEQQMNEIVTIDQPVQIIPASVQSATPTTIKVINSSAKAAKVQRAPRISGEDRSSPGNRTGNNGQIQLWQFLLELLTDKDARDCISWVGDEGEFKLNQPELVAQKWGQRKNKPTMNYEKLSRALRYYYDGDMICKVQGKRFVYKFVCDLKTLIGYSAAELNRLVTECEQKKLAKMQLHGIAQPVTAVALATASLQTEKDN
An outline of the steps: as §1

Another experiment concerns the target T4, ERG (Homo sapiens, UniProt P11308 1-479).
T4 sequence: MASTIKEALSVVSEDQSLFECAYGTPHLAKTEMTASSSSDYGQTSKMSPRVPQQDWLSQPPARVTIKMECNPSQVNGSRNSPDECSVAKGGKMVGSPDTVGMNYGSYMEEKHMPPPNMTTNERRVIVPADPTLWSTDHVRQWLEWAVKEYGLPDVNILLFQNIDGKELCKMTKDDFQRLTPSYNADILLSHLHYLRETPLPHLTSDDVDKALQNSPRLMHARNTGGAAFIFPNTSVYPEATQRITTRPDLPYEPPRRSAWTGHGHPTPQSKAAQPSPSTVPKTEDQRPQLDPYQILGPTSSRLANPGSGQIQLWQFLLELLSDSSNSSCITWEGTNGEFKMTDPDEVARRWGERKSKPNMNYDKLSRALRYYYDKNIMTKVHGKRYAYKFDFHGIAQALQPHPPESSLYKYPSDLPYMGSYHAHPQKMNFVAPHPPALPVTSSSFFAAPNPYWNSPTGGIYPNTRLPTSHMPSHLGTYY
An outline of the steps:
as §1

For another experiment, the target named is ELF1 (Homo sapiens, UniProt P32519 1-619). An outline of the steps:
as §1

The target of a further experiment is T5, EHF (Homo sapiens, UniProt Q9NZC4 1-300).
T5 sequence: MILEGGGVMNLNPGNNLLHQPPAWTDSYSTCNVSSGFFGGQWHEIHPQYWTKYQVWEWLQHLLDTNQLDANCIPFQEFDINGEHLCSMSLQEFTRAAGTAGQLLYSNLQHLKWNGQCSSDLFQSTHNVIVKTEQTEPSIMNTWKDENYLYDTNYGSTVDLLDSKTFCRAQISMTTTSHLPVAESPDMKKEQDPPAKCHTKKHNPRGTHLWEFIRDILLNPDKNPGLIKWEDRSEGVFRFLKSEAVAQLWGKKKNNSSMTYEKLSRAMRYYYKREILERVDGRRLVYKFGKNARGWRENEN
In a few lines:
as §1

Another experiment concerns the target SPI1 (Homo sapiens, UniProt P17947 1-270). An outline of the steps: as §1
In the next experiment the target is SPIB (Homo sapiens, UniProt Q01892 1-262). In a few lines:
as §1

In the next experiment the target is T6, ELK3 (Homo sapiens, UniProt P41970 1-407).
T6 sequence: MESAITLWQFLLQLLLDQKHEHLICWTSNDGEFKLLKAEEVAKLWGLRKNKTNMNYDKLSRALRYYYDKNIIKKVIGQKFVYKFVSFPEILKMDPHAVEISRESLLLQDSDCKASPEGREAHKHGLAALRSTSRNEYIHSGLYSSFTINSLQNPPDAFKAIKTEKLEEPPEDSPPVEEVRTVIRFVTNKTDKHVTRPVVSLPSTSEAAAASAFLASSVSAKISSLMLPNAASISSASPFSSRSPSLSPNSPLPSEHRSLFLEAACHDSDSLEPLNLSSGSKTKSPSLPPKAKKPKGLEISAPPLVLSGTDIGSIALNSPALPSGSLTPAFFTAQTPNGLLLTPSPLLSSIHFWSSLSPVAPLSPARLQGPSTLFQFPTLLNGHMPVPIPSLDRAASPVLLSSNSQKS
In a few lines: as §1

The next experiment has as its target T7, FEV (Homo sapiens, UniProt Q99581 1-238).
T7 sequence: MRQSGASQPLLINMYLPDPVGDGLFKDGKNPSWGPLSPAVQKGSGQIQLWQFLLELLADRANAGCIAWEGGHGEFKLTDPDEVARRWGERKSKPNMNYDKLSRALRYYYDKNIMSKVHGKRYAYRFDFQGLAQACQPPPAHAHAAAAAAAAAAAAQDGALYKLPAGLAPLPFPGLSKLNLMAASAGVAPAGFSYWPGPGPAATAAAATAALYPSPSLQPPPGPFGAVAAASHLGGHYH
An outline of the steps:
as §1

A further experiment concerns the target ETV5 (Homo sapiens, UniProt P41161 1-510). In a few lines: as §1
The target of the next experiment is T8, SPIC (Homo sapiens, UniProt Q8N5J4 1-248).
T8 sequence: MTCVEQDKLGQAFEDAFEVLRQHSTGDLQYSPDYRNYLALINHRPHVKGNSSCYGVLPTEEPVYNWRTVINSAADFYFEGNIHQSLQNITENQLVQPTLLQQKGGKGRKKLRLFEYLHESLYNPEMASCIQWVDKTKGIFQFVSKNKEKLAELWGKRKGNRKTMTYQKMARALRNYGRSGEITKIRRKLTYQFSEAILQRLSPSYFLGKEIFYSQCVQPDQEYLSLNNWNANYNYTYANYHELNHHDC
An outline of the steps: as §1

The next experiment has as its target ELF4 (Homo sapiens, UniProt Q99607 1-663). An outline of the steps: as §1
The target in a further experiment is T9, ELK4 (Homo sapiens, UniProt P28324-2 1-405).
T9 sequence: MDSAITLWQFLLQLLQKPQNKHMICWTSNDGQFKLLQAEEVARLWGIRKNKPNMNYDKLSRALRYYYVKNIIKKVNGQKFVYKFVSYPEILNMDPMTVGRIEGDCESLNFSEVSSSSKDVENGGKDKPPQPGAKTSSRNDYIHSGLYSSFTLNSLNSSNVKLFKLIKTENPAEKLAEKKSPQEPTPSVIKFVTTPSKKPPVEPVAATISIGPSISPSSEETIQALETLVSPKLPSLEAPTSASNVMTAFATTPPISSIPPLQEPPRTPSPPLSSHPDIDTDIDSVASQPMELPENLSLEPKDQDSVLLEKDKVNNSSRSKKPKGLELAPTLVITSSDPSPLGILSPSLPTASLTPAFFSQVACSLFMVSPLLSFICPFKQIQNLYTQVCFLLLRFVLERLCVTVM
In a few lines: as §1

The next experiment deals with T10, ETV2 (Homo sapiens, UniProt O00321 1-342).
T10 sequence: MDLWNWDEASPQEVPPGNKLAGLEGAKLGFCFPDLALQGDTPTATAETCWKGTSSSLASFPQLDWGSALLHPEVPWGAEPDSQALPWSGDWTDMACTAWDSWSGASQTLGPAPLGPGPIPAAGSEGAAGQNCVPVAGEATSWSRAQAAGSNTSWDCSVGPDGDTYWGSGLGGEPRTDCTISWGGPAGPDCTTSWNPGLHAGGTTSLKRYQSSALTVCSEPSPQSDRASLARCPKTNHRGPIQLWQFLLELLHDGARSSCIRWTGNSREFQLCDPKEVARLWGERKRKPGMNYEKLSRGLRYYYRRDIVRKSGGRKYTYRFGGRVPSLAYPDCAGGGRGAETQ
An outline of the steps:
as §1

The target in the next experiment is T11, ELF3 (Homo sapiens, UniProt P78545 1-371).
T11 sequence: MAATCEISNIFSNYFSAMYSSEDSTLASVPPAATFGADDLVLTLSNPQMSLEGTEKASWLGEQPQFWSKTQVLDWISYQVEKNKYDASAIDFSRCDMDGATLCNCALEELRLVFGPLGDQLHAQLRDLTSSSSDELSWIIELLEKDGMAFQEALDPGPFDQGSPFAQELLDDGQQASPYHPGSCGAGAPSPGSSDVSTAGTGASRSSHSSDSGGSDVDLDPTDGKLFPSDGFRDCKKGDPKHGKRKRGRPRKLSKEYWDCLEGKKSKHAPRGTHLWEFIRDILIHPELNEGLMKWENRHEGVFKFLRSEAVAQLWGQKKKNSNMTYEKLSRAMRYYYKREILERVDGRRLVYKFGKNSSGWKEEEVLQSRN
An outline of the steps: as §1

In a further experiment the target is ETV1 (Homo sapiens, UniProt P50549 1-477). In a few lines: as §1
Sequence of ETV1 (P50549 whole entry): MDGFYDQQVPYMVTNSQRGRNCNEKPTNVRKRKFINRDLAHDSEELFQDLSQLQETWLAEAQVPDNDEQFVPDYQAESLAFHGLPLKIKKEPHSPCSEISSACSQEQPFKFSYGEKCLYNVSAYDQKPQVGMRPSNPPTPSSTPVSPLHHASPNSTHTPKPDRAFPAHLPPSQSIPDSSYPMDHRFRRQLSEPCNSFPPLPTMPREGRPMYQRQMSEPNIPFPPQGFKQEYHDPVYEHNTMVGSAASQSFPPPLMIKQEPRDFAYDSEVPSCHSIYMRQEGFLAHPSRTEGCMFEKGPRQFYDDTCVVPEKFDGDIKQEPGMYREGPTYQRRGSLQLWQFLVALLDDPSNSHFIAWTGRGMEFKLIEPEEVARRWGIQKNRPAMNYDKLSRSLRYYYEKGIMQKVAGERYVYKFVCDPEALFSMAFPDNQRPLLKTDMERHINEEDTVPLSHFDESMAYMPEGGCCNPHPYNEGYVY

Sequence of SPIB (Q01892 whole entry): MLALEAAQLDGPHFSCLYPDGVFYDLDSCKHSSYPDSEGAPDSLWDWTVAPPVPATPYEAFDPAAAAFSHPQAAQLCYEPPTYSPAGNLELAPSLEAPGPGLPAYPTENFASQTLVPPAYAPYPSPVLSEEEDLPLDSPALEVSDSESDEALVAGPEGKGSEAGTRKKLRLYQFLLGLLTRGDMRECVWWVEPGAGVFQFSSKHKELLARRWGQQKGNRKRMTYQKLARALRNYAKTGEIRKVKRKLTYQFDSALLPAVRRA
Sequence of ELF4 (Q99607 whole entry): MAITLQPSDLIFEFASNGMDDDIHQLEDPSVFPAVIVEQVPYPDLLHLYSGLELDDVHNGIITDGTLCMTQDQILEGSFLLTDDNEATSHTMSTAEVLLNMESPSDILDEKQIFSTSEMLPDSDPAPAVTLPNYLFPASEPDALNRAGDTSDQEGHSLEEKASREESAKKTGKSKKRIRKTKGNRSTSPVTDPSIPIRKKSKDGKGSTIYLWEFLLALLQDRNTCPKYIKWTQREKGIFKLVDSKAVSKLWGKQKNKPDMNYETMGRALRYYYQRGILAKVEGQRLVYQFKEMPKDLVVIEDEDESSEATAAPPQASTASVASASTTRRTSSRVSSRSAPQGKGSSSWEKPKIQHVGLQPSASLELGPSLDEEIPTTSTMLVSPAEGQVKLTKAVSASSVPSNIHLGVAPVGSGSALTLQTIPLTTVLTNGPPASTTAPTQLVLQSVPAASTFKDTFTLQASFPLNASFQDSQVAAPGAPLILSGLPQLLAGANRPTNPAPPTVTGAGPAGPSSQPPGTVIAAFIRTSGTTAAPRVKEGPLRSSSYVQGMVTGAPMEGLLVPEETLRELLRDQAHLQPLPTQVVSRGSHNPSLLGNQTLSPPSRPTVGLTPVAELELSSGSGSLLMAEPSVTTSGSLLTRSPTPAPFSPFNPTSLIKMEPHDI
Sequence of ETV5 (P41161 whole entry): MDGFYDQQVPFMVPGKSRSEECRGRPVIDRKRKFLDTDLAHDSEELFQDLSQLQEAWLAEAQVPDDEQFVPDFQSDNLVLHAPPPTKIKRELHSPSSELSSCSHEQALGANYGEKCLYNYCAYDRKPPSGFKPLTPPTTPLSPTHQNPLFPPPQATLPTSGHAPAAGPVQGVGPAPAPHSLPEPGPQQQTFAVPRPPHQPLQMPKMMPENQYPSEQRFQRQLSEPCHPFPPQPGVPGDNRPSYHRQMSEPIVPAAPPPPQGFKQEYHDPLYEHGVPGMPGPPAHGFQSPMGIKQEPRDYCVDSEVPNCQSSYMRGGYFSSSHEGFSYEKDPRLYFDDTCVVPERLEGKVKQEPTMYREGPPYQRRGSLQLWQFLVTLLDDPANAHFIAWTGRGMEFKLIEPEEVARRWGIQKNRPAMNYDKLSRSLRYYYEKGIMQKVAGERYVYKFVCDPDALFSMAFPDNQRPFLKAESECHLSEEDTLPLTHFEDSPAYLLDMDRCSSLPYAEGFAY
Sequence of ELF1 (P32519 whole entry): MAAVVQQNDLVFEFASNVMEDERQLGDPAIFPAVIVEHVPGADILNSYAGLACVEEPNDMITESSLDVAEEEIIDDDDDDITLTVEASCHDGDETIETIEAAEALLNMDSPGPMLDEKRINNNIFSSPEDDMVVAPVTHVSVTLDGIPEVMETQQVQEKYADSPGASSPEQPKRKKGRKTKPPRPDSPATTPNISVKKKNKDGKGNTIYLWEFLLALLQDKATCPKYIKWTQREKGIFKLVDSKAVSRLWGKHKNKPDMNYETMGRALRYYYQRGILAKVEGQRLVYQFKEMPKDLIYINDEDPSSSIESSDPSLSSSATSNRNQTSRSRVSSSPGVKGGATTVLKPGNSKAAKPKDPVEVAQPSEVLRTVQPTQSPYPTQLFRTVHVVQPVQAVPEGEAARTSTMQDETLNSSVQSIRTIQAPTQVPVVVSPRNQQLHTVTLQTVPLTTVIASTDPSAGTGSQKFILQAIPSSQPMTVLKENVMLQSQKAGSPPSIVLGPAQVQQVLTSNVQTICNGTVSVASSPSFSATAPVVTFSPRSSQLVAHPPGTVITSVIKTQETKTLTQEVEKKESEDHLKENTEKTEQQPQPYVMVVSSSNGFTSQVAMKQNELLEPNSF

For TGGCAG, the binding signal in the experiment with FLI1 is 1.19 fold enrichment (6-mer frequency, TF over GST control); in the experiment with ELK1 it was 1.09 fold enrichment (6-mer frequency, TF over GST control); with GABPA, 1.07 fold enrichment (6-mer frequency, TF over GST control); in the experiment with ERG, 1.01 fold enrichment (6-mer frequency, TF over GST control); with ELF1, 1.06 fold enrichment (6-mer frequency, TF over GST control); with EHF, 1.11 fold enrichment (6-mer frequency, TF over GST control). Also, the binding signal with SPI1 is 1.1 fold enrichment (6-mer frequency, TF over GST control); in the experiment with SPIB it was 1.12 fold enrichment (6-mer frequency, TF over GST control); in the experiment with ELK3, 1.21 fold enrichment (6-mer frequency, TF over GST control); with FEV it was 1.18 fold enrichment (6-mer frequency, TF over GST control); with ETV5 it was 1.07 fold enrichment (6-mer frequency, TF over GST control); in the experiment with SPIC it was 1.05 fold enrichment (6-mer frequency, TF over GST control). Moreover, the binding signal with ELF4 was 1.02 fold enrichment (6-mer frequency, TF over GST control); with ELK4, 1.01 fold enrichment (6-mer frequency, TF over GST control); in the experiment with ETV2, 1.29 fold enrichment (6-mer frequency, TF over GST control); with ELF3, 1.02 fold enrichment (6-mer frequency, TF over GST control); in the experiment with ETV1 it was 1.05 fold enrichment (6-mer frequency, TF over GST control).
